The panel holds about 83,000 compounds, 20% with a hit somewhere; the sample as a whole holds those more often.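 The test compound was applied at a single concentration to cells in 96-well plates for 48 hours, and percent growth was recorded.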 Active and inactive are the calls of the source. The calls were made as follows: active = growth percent below 10; inactive = the rest.

The subject of the first experiment is EKVX NSCLC. Kind of experiment: NCI-60 one-dose screen, 48 h (100 = growth as untreated, 0 = no growth, -100 = all killed). The conditions noted are these: 10 µM unless noted.
`CC/C(=C(/c1ccc(Cl)cc1)c1ccc(OCCN2CCCC2)cc1)c1ccc(OC)cc1`: the growth is 65.1% (inactive).
On the same count and under the same terms, with `c1cc2[nH]ncc2cc1-c1nc2ccc3[nH]ncc3c2c2c1CCCC2` the figure was 17.8% (inactive); with `O=C(/C=C/c1ccc(Cl)cc1)c1cccc(Nc2nc(Nc3ccccc3)nc(Nc3ccccc3)n2)c1`, 106% (inactive); with `N#Cc1nc(-c2ccccc2)oc1S(=O)(=O)N1CCOCC1`, 106% (inactive).
Same read-out and setting: with `O=C1Nc2ccccc2/C1=C\c1nc(-c2ccccc2)n2ccccc12` the figure was 74.1% (inactive); with `O=C(COc1ccc(-c2nc3ccccc3[nH]2)cc1)N=Nc1c(O)[nH]c2ccc(Cl)cc12`, 95.7% (inactive); with `COc1ccc(NC(=O)c2sc3nc(C)c(C(=O)/C=C/c4cccc(OC)c4)cc3c2N)cc1`, 93.5% (inactive).
For the molecule `COc1cnc2c(c1)C(=O)c1c-2n(CCCNCCO)c(=O)c2ccncc12`, the growth is 19.7% (inactive).
Still for that read-out and setting: the value for `O=C(Nc1nc2ccc(F)cc2s1)c1cccnc1Nc1ccc(Cl)cc1` was 9.81% (active).
Same read-out and setting: with `N#CC1C=CN(CC(N)=O)c2ccc3cccnc3c21` (stereo not given) the figure was 97.9% (inactive); with `COc1ccc(-c2nc3c(c(-c4ccccc4)nn3-c3ccccc3)c(-c3ccc(N4CCN(C)CC4)cc3)c2C#N)cc1`, 104% (inactive); with `Cn1c(=O)c2[nH]c(N/N=C/c3ccccc3Br)nc2n(C)c1=O`, 128% (inactive).
Still for that read-out and setting: with `O=C(Nc1ccc(NC(=O)c2cc(=O)[nH]c3ccccc23)cc1)Nc1cccc(C(F)(F)F)c1` the figure was 66.8% (inactive).
Turning to `O=C1C(Cl)=C(Oc2ccccc2)C(=O)c2ccccc21`, the growth is 87.2% (inactive).
On the same count and under the same terms, with `CC(C)OC(=O)c1ccc2[nH]c(O)c(C(=Nc3ccc(N(C)C(=O)CN4CCN(C)CC4)cc3)c3ccccc3)c2c1` the figure was -3.97% (active); with `O=C1C(Cl)=C(Nc2ccc(O)cc2)C(=O)N1Cc1ccc(Cl)cc1`, 79% (inactive); with `COc1cc(OC)c2sc(-c3ccc(-n4cncc4-c4ccc(OC)c(OC)c4)cc3)nc2c1`, 54.7% (inactive).
On the same count and under the same terms, the value for `CCN(CC)C(=S)SC(SC(=S)N(CC)CC)C(=O)c1nnn(-c2ccc([N+](=O)[O-])cc2)c1C` was 97.2% (inactive); that for `COc1cccc(CNc2ncnc3c2ncn3C2OC(CO)C(O)C2O)c1O` (stereo not given) was 24.6% (inactive); that for `CC(C)c1ccc(COCc2cc(CN3CCCC3)c(O)c3ncccc23)cc1` was 33.4% (inactive).
Same read-out and setting: the value for `O=C(NCc1ccccc1)Nc1ccccc1CNc1nc(Nc2ccc(OCCN3CCCC3)cc2)ncc1Cl` was 99.2% (inactive).
As for `Cc1ccc(-n2c(=S)[nH]c3sc4c(c3c2=O)CCC(=O)C4)cc1`, the growth was 93.7% (inactive).
The same measure, in the same setting: with `Oc1c(Cl)cc(Cl)cc1/C=N/Nc1nnc(N/N=C/c2cc(Cl)cc(Cl)c2O)c2ccccc12` the figure was 10.2% (inactive); with `CCCCCCC1(C)NCCO1` (stereo not given), 112% (inactive); with `Clc1ccc2c(c1)N(c1ncnc3ccc(-c4cnc5[nH]ncc5c4)cc13)CC2`, 16.8% (inactive).
In the case of `COC(=O)c1cc(-c2ccc(S(C)(=O)=O)cc2)[nH]c1N/N=C/c1c(Cl)cccc1Cl`, the growth was 42.2% (inactive).
Take `C=CCn1c(SCC(=O)Nc2ccc(C(=O)/C=C/c3ccc(Cl)cc3)cc2)nnc1-c1cc(-c2ccc(S(N)(=O)=O)cc2)nc2ccccc12`: the growth is 94.6% (inactive).
Same read-out and setting: the value for `Cc1cc2c(O)c(-c3cc(Cl)ccc3Cl)c3sc(=O)oc3c2cc1C` was 94.6% (inactive); that for `CC(=O)N(N=Nc1ccccc1)c1cccc2ccccc12` was 101% (inactive); that for `Cc1ccc(-c2nc3nc(-c4ccc(F)cc4)nc(N4CCNCC4)c3o2)cc1` was 127% (inactive).
`O=c1oc2ccc([N+](=O)[O-])cc2cc1Br`: the growth was 102% (inactive).
In the case of `COc1ccc2nc(NC(=O)CSc3nnc4n3S(=O)(=O)c3ccccc3N4C)sc2c1`, the growth was 106% (inactive).
Turning to `Cc1ccc(-c2nn(-c3ccccc3)cc2C=C2C(=O)ON=C2C(C)C)cc1`, the growth is 102% (inactive).
Same read-out and setting: with `Cc1cccc(N2CCN(CC(O)COc3ccc(Cl)cc3)CC2)c1` (stereo not given) the figure was 96.8% (inactive).
Same read-out and setting: with `Cc1nc2c(=O)[nH]c(SCC(=O)Nc3cccc(F)c3)nc2[nH]c1=O` the figure was 104% (inactive).
On the same count and under the same terms, with `CN(C)c1ccc(/C=C/C(=O)c2ccc(-n3cc(CN4CCN(c5cc6c(cc5F)c(=O)c(C(=O)O)cn6C5CC5)CC4)nn3)cc2)cc1` the figure was 87.6% (inactive).
`COc1cc2c(c(OC)c1OC)-c1ccc(OC)c(=O)cc1[C@@H](NC(=O)CCl)CC2`: the growth is 74.3% (inactive).
Same read-out and setting: the value for `O=C(Nc1cccnc1Nc1ccc(F)cc1)c1cn(Cc2cccc(Oc3ccccc3)c2)nn1` was 75.9% (inactive); that for `COc1ccc(-c2ccc3cnc4sc(-c5ccc(OC)cc5)nc4c3n2)cc1` was 68.6% (inactive).
With `CN1CCN(c2ccc(NC(=O)c3cncnc3Nc3ccc(OCc4ccccn4)c(Cl)c3)cc2)CC1`, the growth is 85.6% (inactive).

For the next experiment, the system named is SN12C renal. The description is as above. The conditions noted are these: 10 µM unless noted.
As for `CC/C(=C(/c1ccc(Cl)cc1)c1ccc(OCCN2CCCC2)cc1)c1ccc(OC)cc1`, the growth is 79.5% (inactive).
Same read-out and setting: the value for `c1cc2[nH]ncc2cc1-c1nc2ccc3[nH]ncc3c2c2c1CCCC2` was 20.6% (inactive).
Still for that read-out and setting: with `O=C(/C=C/c1ccc(Cl)cc1)c1cccc(Nc2nc(Nc3ccccc3)nc(Nc3ccccc3)n2)c1` the figure was 102% (inactive).
On the same count and under the same terms, with `N#Cc1nc(-c2ccccc2)oc1S(=O)(=O)N1CCOCC1` the figure was 74.1% (inactive); with `O=C1Nc2ccccc2/C1=C\c1nc(-c2ccccc2)n2ccccc12`, 96.2% (inactive); with `O=C(COc1ccc(-c2nc3ccccc3[nH]2)cc1)N=Nc1c(O)[nH]c2ccc(Cl)cc12`, 83.9% (inactive).
With `COc1ccc(NC(=O)c2sc3nc(C)c(C(=O)/C=C/c4cccc(OC)c4)cc3c2N)cc1`, the growth is 19.7% (inactive).
The same measure, in the same setting: with `COc1cnc2c(c1)C(=O)c1c-2n(CCCNCCO)c(=O)c2ccncc12` the figure was 4.98% (active); with `O=C(Nc1nc2ccc(F)cc2s1)c1cccnc1Nc1ccc(Cl)cc1`, 17.9% (inactive).
The same measure, in the same setting: the value for `N#CC1C=CN(CC(N)=O)c2ccc3cccnc3c21` (stereo not given) was 96.3% (inactive); that for `COc1ccc(-c2nc3c(c(-c4ccccc4)nn3-c3ccccc3)c(-c3ccc(N4CCN(C)CC4)cc3)c2C#N)cc1` was 93.7% (inactive).
The same measure, in the same setting: the value for `Cn1c(=O)c2[nH]c(N/N=C/c3ccccc3Br)nc2n(C)c1=O` was 104% (inactive); that for `O=C(Nc1ccc(NC(=O)c2cc(=O)[nH]c3ccccc23)cc1)Nc1cccc(C(F)(F)F)c1` was 54.2% (inactive).
Regarding `O=C1C(Cl)=C(Oc2ccccc2)C(=O)c2ccccc21`, the growth is 87.9% (inactive).
On the same count and under the same terms, the value for `CC(C)OC(=O)c1ccc2[nH]c(O)c(C(=Nc3ccc(N(C)C(=O)CN4CCN(C)CC4)cc3)c3ccccc3)c2c1` was 8.95% (active); that for `O=C1C(Cl)=C(Nc2ccc(O)cc2)C(=O)N1Cc1ccc(Cl)cc1` was 64.9% (inactive); that for `COc1cc(OC)c2sc(-c3ccc(-n4cncc4-c4ccc(OC)c(OC)c4)cc3)nc2c1` was 72.3% (inactive).
As for `CCN(CC)C(=S)SC(SC(=S)N(CC)CC)C(=O)c1nnn(-c2ccc([N+](=O)[O-])cc2)c1C`, the growth was 96.4% (inactive).
Still for that read-out and setting: the value for `COc1cccc(CNc2ncnc3c2ncn3C2OC(CO)C(O)C2O)c1O` (stereo not given) was -3.64% (active); that for `CC(C)c1ccc(COCc2cc(CN3CCCC3)c(O)c3ncccc23)cc1` was 13.4% (inactive).
The same measure, in the same setting: the value for `O=C(NCc1ccccc1)Nc1ccccc1CNc1nc(Nc2ccc(OCCN3CCCC3)cc2)ncc1Cl` was 101% (inactive); that for `Cc1ccc(-n2c(=S)[nH]c3sc4c(c3c2=O)CCC(=O)C4)cc1` was 40.3% (inactive).
Still for that read-out and setting: with `Oc1c(Cl)cc(Cl)cc1/C=N/Nc1nnc(N/N=C/c2cc(Cl)cc(Cl)c2O)c2ccccc12` the figure was 20% (inactive).
Turning to `CCCCCCC1(C)NCCO1` (stereo not given), the growth is 103% (inactive).
Still for that read-out and setting: the value for `Clc1ccc2c(c1)N(c1ncnc3ccc(-c4cnc5[nH]ncc5c4)cc13)CC2` was 19.5% (inactive).
In the case of `COC(=O)c1cc(-c2ccc(S(C)(=O)=O)cc2)[nH]c1N/N=C/c1c(Cl)cccc1Cl`, the growth is 39.4% (inactive).
With `C=CCn1c(SCC(=O)Nc2ccc(C(=O)/C=C/c3ccc(Cl)cc3)cc2)nnc1-c1cc(-c2ccc(S(N)(=O)=O)cc2)nc2ccccc12`, the growth was 90.2% (inactive).
The same measure, in the same setting: the value for `Cc1cc2c(O)c(-c3cc(Cl)ccc3Cl)c3sc(=O)oc3c2cc1C` was 66.9% (inactive).
Take `CC(=O)N(N=Nc1ccccc1)c1cccc2ccccc12`: the growth is 85.7% (inactive).
Still for that read-out and setting: with `Cc1ccc(-c2nc3nc(-c4ccc(F)cc4)nc(N4CCNCC4)c3o2)cc1` the figure was -48.7% (active); with `O=c1oc2ccc([N+](=O)[O-])cc2cc1Br`, 105% (inactive); with `COc1ccc2nc(NC(=O)CSc3nnc4n3S(=O)(=O)c3ccccc3N4C)sc2c1`, 99.5% (inactive).
With `Cc1ccc(-c2nn(-c3ccccc3)cc2C=C2C(=O)ON=C2C(C)C)cc1`, the growth was 75.9% (inactive).
Same read-out and setting: with `Cc1cccc(N2CCN(CC(O)COc3ccc(Cl)cc3)CC2)c1` (stereo not given) the figure was 95.2% (inactive).
On the same count and under the same terms, with `Cc1nc2c(=O)[nH]c(SCC(=O)Nc3cccc(F)c3)nc2[nH]c1=O` the figure was 100% (inactive); with `CN(C)c1ccc(/C=C/C(=O)c2ccc(-n3cc(CN4CCN(c5cc6c(cc5F)c(=O)c(C(=O)O)cn6C5CC5)CC4)nn3)cc2)cc1`, 8.77% (active); with `COc1cc2c(c(OC)c1OC)-c1ccc(OC)c(=O)cc1[C@@H](NC(=O)CCl)CC2`, 19.3% (inactive).
On the same count and under the same terms, with `O=C(Nc1cccnc1Nc1ccc(F)cc1)c1cn(Cc2cccc(Oc3ccccc3)c2)nn1` the figure was 79.2% (inactive); with `COc1ccc(-c2ccc3cnc4sc(-c5ccc(OC)cc5)nc4c3n2)cc1`, 103% (inactive).
Turning to `CN1CCN(c2ccc(NC(=O)c3cncnc3Nc3ccc(OCc4ccccn4)c(Cl)c3)cc2)CC1`, the growth is 59.2% (inactive).

Source of the values: PubChem BioAssay (NCI).
